High-throughput results: PubChem BioAssay, National Center for Advancing Translational Sciences (NCATS)
Shiga inhibitor = Shiga toxin inhibition; Vero cells, Shiga toxin protein synthesis inhibition reporter; AID 2315; inhibition, % at 38.7 µM; 9.2% of 290,000 active; in the data active = inhibition mostly above about 28%, no sharp cut-off; inactive = mostly below about 43%; note: 0% is about no effect
CHX counter-1 = counter-screen for Shiga toxin inhibitors: cycloheximide protein synthesis inhibition; cell reporter, cycloheximide protein synthesis inhibition counterscreen; max response, %; 12% of 300,000 active; AID 2314; in the data active = max response mostly above about 13%, no sharp cut-off; inactive = mostly below about 14%; note: read at 38.3 µM for the half of the compounds with a filed dose; 0% is about no effect
Lassa entry inh = Lassa virus entry inhibition; Lassa virus pseudotype entry inhibition, cell reporter; Potency, µM (titrated, usually from 37.9 µM), without a hit: at the highest dose activity change, negative = inhibition, hits mostly inhibitors; 1.2% of 300,000 active; AID 540256; calls by dose curve; tested in HEK293 cells; note: potency is the fitted concentration of half-maximal effect; % is set by controls: 0 for no effect and ±100 for the full control effect; nearly all actives have a fitted effect of over 50% in size
Marburg entry inh = blocks Marburg virus binding to or entry into cells; 1.8% of 300,000 active; Marburg virus pseudotyped entry inhibition, cell reporter; Potency, µM (top dose mostly 37.8 µM), for inactives: at the highest dose activity change, negative = inhibition, actives largely listed as inhibitors; AID 540276; calls by dose curve; tested in HEK293 cells; note: potency is the fitted concentration of half-maximal effect; % is set by controls: 0 for no effect and ±100 for the full control effect
CHX counter-2 = counter-screen for Shiga toxin inhibitors: cycloheximide protein synthesis block; shares compounds with Shiga inhibitor; Cycloheximide counterscreen, protein synthesis reporter, Shiga toxin assay; Potency, µM (doses to about 38.3 µM), for the others: at the top dose activity (activation), most hits filed as activators; 3% of 510 active; calls by dose curve; note: potency is the fitted concentration of half-maximal effect; 0% is about no effect
* hit, by the source's call; u = inconclusive; x = not tested or not shown; [ ] = remark or other dose. In the library only some 12% were active in any assay of this set; here they are far more common.

SMILES	Shiga inhibitor	CHX counter-1	Lassa entry inh	Marburg entry inh	CHX counter-2
CC(C)N1CCOC1c1ccccc1 (stereo not drawn)	x	x	-5.9%	0.3%	x
COc1ccc2nc3c(c(-c4ccccc4)c2c1)CCC3	8.8	12.3	-0.4%	-10.2%	x
CCCOc1ccc(-c2cnc(SCC(N)=O)nc2N)cc1	22.3	14.5	-29.1%	u	x
CCOc1ccc(N(CC(=O)NCc2ccc3c(c2)OCO3)C(=O)c2csnn2)cc1	36.6*	4.1	2.7%[46.1 µM]	6.6%[46.1 µM]	1.2%
O=C(CSCc1ccccc1)N1CCN(C(=O)c2ccco2)CC1	45.9*	17.2	-3.2%	0.6%	u
COc1ccc(-c2cc(=O)c3c(OC)c(OC)c(OC)cc3o2)cc1OC	-3.0	7.0	x	x	x
COC(=O)Cc1c(C)c2ccc(O)c(CNCc3ccc(OC)c(OC)c3)c2oc1=O	1.2	6.3	18.7%[46.1 µM]	-19.2%[46.1 µM]	x
COc1ccccc1CNCC(=O)Nc1ccc(N2CCOCC2)cc1	-11.1	0.4	-26.8%	u	x
Cc1cccc(C(=O)Nc2nnc(SCC(=O)NC3CC3)s2)c1	53.3*	-3.0	21.6%[46.1 µM]	u	u
CCCCC1(C)Nc2ccccc2-c2nc3ccccc3n21 (stereo not drawn)	83.7*	13.4	12.4%	-13.4%	22.5µM*
CCOC(=O)c1ccc(N/C=C/C(=O)c2ccc(OC)c(OC)c2)cc1	57.8*	13.9	-6.0%	-1.4%	2.7%
CC(=O)N[C@@H](Cc1c[nH]c2ccccc12)C(=O)OCC(=O)Nc1ccc(Cl)c(S(=O)(=O)N(C)C)c1	43.0*	9.4	x	x	4.1%
Cc1cc(NC(=O)CSc2nnc(-c3c[nH]c4ccccc34)n2C)no1	-7.3	8.0	x	x	x
CN1CCc2c(sc3c2C(=O)NC(c2ccc4c(c2)OCO4)N3)C1 (stereo not drawn)	29.1*	15.3	1.9%	15.0%	4.2%
O=C(CN1CCN(S(=O)(=O)N2CCCCC2)CC1)Nc1ccc(Cl)c(Cl)c1	-8.6	-2.0	u	-13.5%[46.1 µM]	x
CCOc1ccc(CN2CCN(Cc3cc4ccccc4o3)CC2CCO)cc1 (stereo not drawn)	x	8.1	x	x	-1.1%
CC(Oc1ccc(F)cc1Br)c1nc2ccccc2c(=O)[nH]1 (stereo not drawn)	71.0*	-1.7	18.9%[46.1 µM]	-7.2%[46.1 µM]	u
CCN(CCn1cccn1)Cc1nc(-c2ccccc2)no1	34.5*	7.4	u	-2.8%[46.1 µM]	3.8%
COc1ccc(CNC(=O)CN(C(=O)c2csnn2)c2ccc3c(c2)OCCO3)cc1	42.6*	9.0	-1.6%[46.1 µM]	u	4.2%
CNC(=O)c1cccn(Cc2ccc(C(F)(F)F)cc2)c1=O	26.3*	6.1	-26.7%	u	-3.0%
COc1ccc(Nc2oc(/C=C/c3ccccc3OC)nc2C#N)cc1	x	x	-2.1%[46.1 µM]	-1.7%[46.1 µM]	x
Cc1nnc(NC(=O)C2COc3ccccc3O2)s1 (stereo not drawn)	98.8*	14.8	u	-13.0%	u
CCc1ccc(C(=O)c2oc3nc(C)cc(C)c3c2N)cc1	51.5*	15.9	-7.7%	-5.4%	u
Cc1cccc(C(=O)Nc2scc(CC(C)C)c2C(=O)O)c1	39.6*	-4.4	u	u	1.3%
CCOC(=O)C1=C(C)OC(N)=C(C#N)[C@H]1c1cc2ccccc2nc1N1CCCCC1	x	x	x	0.9%	x
SMILES	Shiga inhibitor	CHX counter-1	Lassa entry inh	Marburg entry inh	CHX counter-2
Cn1c2ccsc2c2cnn(Cc3ccccc3F)c(=O)c21	59.3	3.7	x	x	x
c1cc2c(cc1Cn1cnnn1)OCO2	158.3*	8.9	-1.6%	u	-2.2%
Cc1ccc(C(=O)N/N=C\c2ccc(OC(=O)c3cccs3)cc2)cn1	-15.5	-1.8	5.8%	-22.9%	x
C=CCOC(=O)C1=C(C)OC(N)=C(C(=O)OCC)C12C(=O)N(CC(N)=O)c1ccccc12 (stereo not drawn)	33.2*	6.3	-5.6%	0.8%	-1.8%
Cc1nc(-c2ccc(NC(=O)c3ccccc3)cc2)cs1	-9.4	-3.6	x	x	x
O=c1n(Cc2ccc(F)cc2)nc2n1-c1ccccc1SC2	31.2*	14.0	x	x	5.8%
O=c1[nH]c2ccccc2nc1C(Cl)c1ccccc1 (stereo not drawn)	32.7	12.1	x	-4.6%	x
COc1ccc(-n2nc3cc(C)c(NC(=O)c4ccc(C)cc4C)cc3n2)cc1Cl	x	x	1.8%[46.1 µM]	-3.3%[46.1 µM]	x
Cc1cc2c(s1)c1cnn(Cc3ccc(C)c(F)c3F)c(=O)c1n2C	-4.7	-7.0	x	x	x
Cc1ccc(C(=O)N/N=C\c2ccc(OC(=O)c3cccc(F)c3)cc2)cn1	-2.6	-3.3	3.3%[46.1 µM]	13.8%[46.1 µM]	x
